Measured potencies and affinities stand elsewhere. Calls of active or inactive are those of the source. No rule for the calls is given here.
Test: A549 cell cytotoxicity, dose response, cytotoxicity control, plate reader, cherry-pick, antagonist series (AID 743412);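 also: 0% = neutral control wells and -100% = positive control wells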
Conditions: series mostly up to 26 µM; activity change, negative = cytotoxicity: at the top concentration
With `COc1cc(NC(=O)c2cccs2)c(C(=O)OCC(=O)c2cc(C)n(-c3ccccc3)c2C)cc1OC` the “activity change, negative = cytotoxicity” value was -7.66% (inactive).
With `COc1ccc(-c2cc(C(=O)N3CCOCC3)no2)cc1` the “activity change, negative = cytotoxicity” value was 6.5% (inactive).
In the case of `CC(C)Nc1ncnc2c1cnn2-c1ccc(Cl)cc1`, the “activity change, negative = cytotoxicity” value was 31.4% (inactive).
In the case of `CC(C)Oc1ccc(CNC(=O)CC(c2ccccc2)c2cc(Cl)ccc2O)cc1` (stereo not given), the “activity change, negative = cytotoxicity” value was 13.3% (inactive).
With `CN(C)c1ccc(C2NC(=O)c3ccccc3N2)cc1` (stereo not given) the “activity change, negative = cytotoxicity” value was 25.7% (inactive).
With `CC(C)(C)c1ccc(C(=O)NCCOc2ccccc2F)cc1` the “activity change, negative = cytotoxicity” value was 7.43% (inactive).
In the case of `Cc1nc2c(OCCC3CCCCC3)cccn2c1N(C)C(=O)CCC1CCCC1`, the “activity change, negative = cytotoxicity” value was 28.5% (inactive).
In the case of `Cc1cc(C(=O)COC(=O)C2CC2)c(C)n1-c1ccc(F)cc1`, the “activity change, negative = cytotoxicity” value was 15.3% (inactive).
For `Cc1ccc2nc(NC(=O)CCCC(=O)O)sc2c1`, the “activity change, negative = cytotoxicity” value was -1.41% (inactive).
In the case of `COc1ccc(-c2cc(C)nc3c(-c4ccccc4)cnn23)cc1`, the “activity change, negative = cytotoxicity” value was 9.24% (inactive).
In the case of `CSc1ccc(NC(=O)Nc2cc(C)ccn2)cc1`, the “activity change, negative = cytotoxicity” value was 6.17% (inactive).
For `O=C1OCCC1Sc1nnc(-c2ccc(Cl)cc2Cl)o1` (stereo not given), the “activity change, negative = cytotoxicity” value was -16.2% (inactive).
For `C=CCNc1nc(-c2cc3ccccc3o2)cs1`, the “activity change, negative = cytotoxicity” value was -3.11% (inactive).
With `CCc1nc(Sc2nnnn2-c2ccccc2)c2c3c(sc2n1)CCCC3` the “activity change, negative = cytotoxicity” value was -5.65% (inactive).
For `Cc1cc(C(=O)Nc2ccc(N3CCCCC3)cc2)no1`, the “activity change, negative = cytotoxicity” value was 26.5% (inactive).
For `C[C@H](CO)N1C[C@H](C)[C@H](CN(C)C(=O)Nc2cccc3ccccc23)OCCCC[C@H](C)Oc2ccc(NC(=O)NC3CCCCC3)cc2C1=O`, the “activity change, negative = cytotoxicity” value was -0.204% (inactive).
In the case of `Cc1ccc(C(=O)CN2C(=O)c3ccccc3S2(=O)=O)cc1`, the “activity change, negative = cytotoxicity” value was 4.66% (inactive).
With `COc1ccc(/C=C/C(=O)Nc2ccccc2C(=O)O)cc1OC` the “activity change, negative = cytotoxicity” value was -2.82% (inactive).
For `CC(C)(C)n1ncc2c(=O)n(CC(=O)OCc3ccccc3)cnc21`, the “activity change, negative = cytotoxicity” value was 12.1% (inactive).
For `O=C(Nc1cccc(C(=O)O)c1)Nc1ccccc1Cl`, the “activity change, negative = cytotoxicity” value was 0.977% (inactive).
With `COC(=O)c1ccc2nc(-c3cccc(N)c3)cn2c1` the “activity change, negative = cytotoxicity” value was 0.774% (inactive).
In the case of `C=CCNC(=O)c1c(Cl)nc(C)c([N+](=O)[O-])c1C`, the “activity change, negative = cytotoxicity” value was -3.38% (inactive).
For `Cn1cccc1C(=O)OCC(=O)Nc1ccc2c(c1)OCCO2`, the “activity change, negative = cytotoxicity” value was 12.6% (inactive).
For `Cc1ccc2nc(-c3ccc(NC(=O)COC(=O)c4ccco4)cc3)sc2c1`, the “activity change, negative = cytotoxicity” value was 35.4% (inactive).
For `COCCCNc1ccn2nc(-c3ccccc3)cc2n1`, the “activity change, negative = cytotoxicity” value was 7.61% (inactive).
With `COc1ccc(S(=O)(=O)N2CCCCN3[C@H](CO)[C@H](c4ccc(-c5cccnc5)cc4)[C@@H]3C2)cc1` the “activity change, negative = cytotoxicity” value was -9.19% (inactive).
With `O=C(Nc1cccc(O)c1)c1cc(-c2ccc3c(c2)OCO3)on1` the “activity change, negative = cytotoxicity” value was 11% (inactive).
In the case of `Cc1c(NC(=O)c2ccc(-c3ccccc3)cc2)cccc1C(=O)O`, the “activity change, negative = cytotoxicity” value was -0.15% (inactive).
With `COc1cc(NC(=O)c2cccc3c(-c4cnn(C)c4)coc23)cc(OC)c1OC` the “activity change, negative = cytotoxicity” value was 8.4% (inactive).
For `O=C(O)c1ccc(N/N=C/c2ccc3ncccc3c2)cc1`, the “activity change, negative = cytotoxicity” value was -0.811% (inactive).
With `Cc1ccccc1C(=O)Nc1nnc(-c2ccco2)s1` the “activity change, negative = cytotoxicity” value was 10.8% (inactive).
In the case of `Cc1c(C)c2ccc(OCC(=O)Nc3nccs3)cc2oc1=O`, the “activity change, negative = cytotoxicity” value was 7.2% (inactive).
In the case of `O=C(CN1CCOc2ccccc21)NCc1ccc(F)cc1`, the “activity change, negative = cytotoxicity” value was -3.92% (inactive).
In the case of `c1nc(CCO[C@H]2CCCCO2)cc2cc3c(cc12)OCO3`, the “activity change, negative = cytotoxicity” value was 20.5% (inactive).
In the case of `C[C@H](CO)N1C[C@H](C)[C@H](CN(C)C(=O)Nc2ccc(F)cc2)OCCCC[C@H](C)Oc2ccc(NC(=O)C3CCCCC3)cc2C1=O`, the “activity change, negative = cytotoxicity” value was -6.44% (inactive).
For `FC(F)(F)c1cccc(CC2CN(Cc3ccccc3)Cc3ccccc3N2c2cc(Cl)cc(Cl)c2)c1` (stereo not given), the “activity change, negative = cytotoxicity” value was 6.54% (inactive).
In the case of `O=C(O)c1ccc(-c2noc(-c3ccccc3Cl)n2)cc1`, the “activity change, negative = cytotoxicity” value was 3.39% (inactive).
For `COCCn1c(C)cc(C(=O)CSc2nnnn2C2CCCC2)c1C`, the “activity change, negative = cytotoxicity” value was -4.87% (inactive).
For `O=C(CCCc1ccccc1)Nc1cccc(C(=O)O)c1`, the “activity change, negative = cytotoxicity” value was 0.999% (inactive).
With `Cc1ccc(C(=O)n2nc(-n3cccc3)c3c(C)cc(C)nc32)cc1` the “activity change, negative = cytotoxicity” value was 7.48% (inactive).

— PubChem BioAssay
